Screens deposited in PubChem BioAssay by National Center for Advancing Translational Sciences (NCATS).
HP1b chromo inh – HTS for Inhibitors of HP1-beta Chromodomain Interactions with Methylated Histone Tails | AlphaScreen HP1-beta / biotin-H3K9me3 peptide binding | AID 540317, 2011 | 390,000 compounds, 0.56% hits | Potency, µM (top dose mostly 114 µM), for the others: at the highest dose activity change, negative = inhibition, most hits filed as inhibitors | Chromobox protein homolog 1 (Homo sapiens), P83916; further: nearly all actives have a fitted effect of over 70% in size
Target sequence (P83916 whole entry, looked up): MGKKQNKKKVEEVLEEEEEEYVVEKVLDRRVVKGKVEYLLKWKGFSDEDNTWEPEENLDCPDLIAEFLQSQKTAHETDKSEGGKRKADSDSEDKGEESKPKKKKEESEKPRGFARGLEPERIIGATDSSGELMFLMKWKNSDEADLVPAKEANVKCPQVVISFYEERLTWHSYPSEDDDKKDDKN
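HP1-beta protein (50 nM final) preincubated 30 min at room temperature with biotinylated H3(1-18)K9me3 peptide (50 nM) in PBS pH 7.4, 0.01% Tween-20, then compound added for 30 min. AlphaScreen streptavidin donor/nickel chelate acceptor beads (10 ug/mL final), 30 min dark, luminescence read.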
JMJD2A Tudor – qHTS Assay for Inhibitors of JMJD2A-Tudor Domain; Lysine-specific demethylase 4A (Homo sapiens), O75164; AlphaScreen JMJD2A-Tudor / H3K4me3 peptide binding; Potency, µM (doses to about 114 µM), for the others: at the top dose activity change, negative = inhibition, most hits filed as inhibitors; 390,000 compounds, 4.4% hits; further: on the % scale 0 is the no-effect control and ±100 the full control effect; nearly all actives have a fitted effect of over 50% in size
BAZ2B inh – qHTS Assay for Inhibitors of BAZ2B; AlphaScreen BAZ2B-H3K14Ac peptide displacement; Potency, µM (doses to about 114 µM), inactives show top-dose activity change, negative = inhibition, most hits filed as inhibitors; 360,000 compounds, 4.4% hits; Bromodomain adjacent to zinc finger domain protein 2B (Homo sapiens), Q9UIF8; further: on the % scale 0 is the no-effect control and ±100 the full control effect; nearly all actives have a fitted effect of over 60% in size
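BAZ2B (50 nM) with biotin-H3(5-23)K14Ac peptide (50 nM) in PBS pH 7.4, 0.01% Tween-20, preformed 30 min, then compound 30 min at room temperature; top concentration 110uM. AlphaScreen streptavidin donor/nickel chelate acceptor beads (10 ug/mL final), 20 min dark, signal read.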
Sfp PPTase inh – qHTS Assay for Inhibitors of Bacillus subtilis Sfp phosphopantetheinyl transferase (PPTase); Biochemical Sfp PPTase activity, qHTS; Potency, µM, for the others: largest response in the series, negative = inhibition, actives largely listed as inhibitors; 310,000 compounds, 3.5% hits; 4'-phosphopantetheinyl transferase ffp (Bacillus subtilis), Q9F4F7; AID 1490, 2009;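 further: the enzyme is Sfp with the accession as filed and its product quenches rhodamine fluorescence; 0% = enzyme reaction without inhibitor and -100% = no enzyme wells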
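Sfp 15 nM + cpd, 15 min RT; start w/ rhodamine-CoA 5 uM, BHQ-2-YbbR 12.5 uM (final); 50 mM Hepes pH 7.6, 10 mM MgCl2, 0.01% NP-40, 0.01% BSA; read 525/598 nm at 0 and 30 min.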
G9a block – qHTS Assay for Inhibitors of Histone Lysine Methyltransferase G9a. Potency, µM (doses to about 102 µM), for inactives: at the highest dose activity, negative = inhibition, most hits filed as inhibitors. G9a H3K9 monomethylation, AlphaScreen, 2 h. 350,000 compounds, 8.8% hits. AID 504332, 2011; further: on the % scale 0 is the no-effect control and ±100 the full control effect; nearly all actives have a fitted effect of over 75% in size
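AlphaScreen read-out: biotin-H3K9 peptide (500 nM) methylation by 20 nM enzyme with 20 uM SAM, 2 h at room temperature after 15 min compound preincubation; anti-monomethyl H3K9 antibody plus donor/acceptor beads, 10 min dark.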
PLK1 PBD inh – qHTS for Inhibitors of PLK1-PDB (polo-like kinase 1 - polo-box domain): Primary Screen | Potency, µM, for inactives: max response, negative = inhibition, usual class: inhibitors | Plk1 PBD binding of FITC phosphopeptide, fluorescence polarization | Serine/threonine-protein kinase PLK1 (Homo sapiens), P53350 | 360,000 compounds, 2.8% hits; further: series mostly up to about 57 µM; on the % scale 0 is the no-effect control and ±100 the full control effect; nearly all actives have a fitted effect of over 65% in size
Target sequence (P53350 whole entry, looked up, the tested form may be a part): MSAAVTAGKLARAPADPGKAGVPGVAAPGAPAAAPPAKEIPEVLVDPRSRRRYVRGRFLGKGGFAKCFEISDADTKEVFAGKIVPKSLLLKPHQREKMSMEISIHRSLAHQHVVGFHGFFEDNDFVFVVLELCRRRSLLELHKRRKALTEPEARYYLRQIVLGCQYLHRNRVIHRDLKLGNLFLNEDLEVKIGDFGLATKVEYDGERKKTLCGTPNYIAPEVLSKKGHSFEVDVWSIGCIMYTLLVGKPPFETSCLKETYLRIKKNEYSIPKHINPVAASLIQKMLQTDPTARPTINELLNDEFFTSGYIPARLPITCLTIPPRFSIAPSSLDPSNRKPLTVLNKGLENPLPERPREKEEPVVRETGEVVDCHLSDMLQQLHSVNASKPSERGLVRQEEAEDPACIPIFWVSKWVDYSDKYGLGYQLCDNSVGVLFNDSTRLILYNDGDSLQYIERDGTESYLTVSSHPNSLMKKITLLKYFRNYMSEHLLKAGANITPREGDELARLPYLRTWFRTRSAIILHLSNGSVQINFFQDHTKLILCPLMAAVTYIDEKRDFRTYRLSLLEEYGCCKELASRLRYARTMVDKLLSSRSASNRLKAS
The depositor's hits bear a star; u = inconclusive; x = no result given; [ ] = another dose, or the depositor's remark. Most compounds without a hit are left out; they make up all but 12% or so of the library. The call rests on the fitted dose curve; in most records, active means well fitted curve in the direction sought with a large enough effect; inconclusive means small, poorly fitted or top-dose-only effect, or another doubt; inactive means no such curve, though single readings can be large; an effect the other way counts as inactive or inconclusive. Potency means the concentration at half of the fitted maximal effect.

SMILES | HP1b chromo inh | JMJD2A Tudor | BAZ2B inh | Sfp PPTase inh | G9a block | PLK1 PBD inh
Cc1ccc(NC(=O)Cn2c(=O)n(Cc3ccc4c(c3)OCO4)c(=O)c3ccc(C(=O)NC4CCCCC4)cc32)c(C)c1 | 26.7% | -7.7% | x | x | 7.3%[59 µM] | x
S=C(NCc1ccccc1)NCc1cccc(Cl)c1 | 35.4% | 4.1% | 2.7% | 13.7% | 41.7% | -0.2%
Cc1cc(Nc2cccc(F)c2)nc(NCc2ccccc2)n1 | 13.3% | -23.4% | -11.5% | 56.2µM* | 4.9%[59 µM] | -5.1%
COc1ccc(C(C)(C)C)cc1NC(=O)c1cc(S(=O)(=O)N(C)C)ccc1N1CCCC1 | 4.4% | -24.2% | -17.8% | -5.6% | u | -12.6%
COc1cccc(C(=O)N2CCN(C(=O)c3cccc4ccccc34)CC2)c1OC | 16.2% | 5.7% | x | 15.2% | -12.3%[59 µM] | -2.2%
Nc1nc(-c2ccc(Cl)c(Cl)c2)c(-c2ccncc2)s1 | x | x | x | 22.4µM* | x | x
OCCNC(=S)NCCc1ccccc1 | 32.6% | -0.7% | -1.6% | -0.2% | 18.3%[59 µM] | -1.5%
O=C(Nc1cccnc1)c1ccc(NS(=O)(=O)c2cc([N+](=O)[O-])ccc2Cl)cc1 | 20.2% | -17.1% | 79.4µM* | -23.2% | 50.1µM* | -5.1%
CN(C)c1ccc(CN2CCC(C(N)=O)CC2)cc1 | -5.3% | 22.4µM* | 22.4µM* | 18.8% | 14.1µM* | -16.2%
O=C(Oc1ccc(Cl)c2cccnc12)c1ccco1 | 41.9% | -17.6% | 50.1µM* | 14.4% | u | -1.2%
COC(=O)c1cc(S(=O)(=O)N2CCOCC2)ccc1Sc1ccccc1N | 2.0% | -21.9% | -7.1% | -21.2% | 20µM* | u
CCN(c1ccc(NC(=O)COC(=O)c2cc3ccccc3oc2=O)cc1)C(C)C | u | 28.2µM* | 31.6µM* | 3.6% | 22.4µM* | -5.1%
COc1ccc(Nc2cc(C)nc(N3CCN(C(=O)c4ccc5c(c4)OCO5)CC3)n2)cc1 | 32.2% | -3.4% | -30.6% | x | -43.0% | -1.6%
c1ccc2c(-c3ccc(OCCN4CCCCC4)cc3)c(-c3ccsc3)sc2c1 | -7.1% | 39.8µM* | x | x | x | 2.2%
OC1CN=C2CCCc3c2n(c2ccc(Cl)cc32)C1 (centres undefined) | 24.3% | -31.1% | -37.2% | -9.5% | u | -29.4%
CCc1ccc2[nH]c3nc(SCCN4CCOCC4)nnc3c2c1 | 21.7% | 1.0% | 5.3% | -27.7% | x | 23.8µM*
O=C(CSc1nc2ccccc2[nH]1)NCC1CCCO1 (centres undefined) | 17.6% | -7.1% | -7.7% | -2.8% | 31.6µM* | -5.6%
NS(=O)(=O)c1ccc(N/N=C/c2ccc(O)cc2O)c([N+](=O)[O-])c1 | 33.2% | -26.5%[11.4 µM] | u | 7.7% | x | -8.0%
CC(=O)Oc1cc2oc(=O)cc(C)c2cc1OC(C)=O | 26.2% | -34.3% | 50.1µM* | 79.4µM* | 0.501µM* | -13.9%
CC(=O)Nc1ccc2c(c1)nc1n2CCN(C2CCCCC2)C1 | -3.2% | -29.2% | u | 7.8% | 10µM* | -29.8%
Cc1cc(CN(C)C(=O)CC2C(=O)NCCN2Cc2ccc(-c3ccccc3)cc2)on1 (centres undefined) | 15.8% | -31.9% | u | -1.1% | 39.8µM* | -21.4%
O=S(=O)(c1nccs1)N1CCN(c2nc(-c3cccs3)nc3ccccc23)CC1 | 36.7% | -18.4% | x | x | x | x
O=C(NCCN1CCOCC1)c1c(Cl)cccc1Cl | 73.2% | -6.9% | -4.1% | 16.5% | 1.7%[0.501 µM] | -1.7%
C=CC[C@H](CC(=O)OC(C)(C)C)C(=O)OC[C@H]1CCCN1C(=O)[C@@H](CC=C)CC(=O)N(CCO)Cc1ccccc1 | 60.2% | -13.6% | x | x | x | -23.2%
CCCN1CCC(NC(=O)Nc2ccc(Br)cc2)CC1 | 26.7% | -18.0% | 29.6% | 13.8% | 35.5µM* | -4.0%
SMILES | HP1b chromo inh | JMJD2A Tudor | BAZ2B inh | Sfp PPTase inh | G9a block | PLK1 PBD inh
COc1ccc(CCNC(=O)c2coc3ccccc3c2=O)cc1OC | 3.8% | -26.1% | -3.3% | -0.7% | -39.5% | 4.1%
Cn1c2ccccc2c(=O)c2c(=O)n(Cc3ccccc3)c(-c3ccc(F)cc3)nc21 | 40.8% | -27.3% | -8.5% | 14.6% | -29.8% | -13.1%
Oc1ccc2ccccc2c1C=NC12CN3CCN(CN(C3)C1)C2 | u | 79.4µM* | u | u | u | 5.32µM*
CC(C)n1c(CSCc2ccc(Cl)cc2Cl)n[nH]c1=S | -4.9% | -12.0%[57.1 µM] | u | 7.2% | 12.6µM* | u
COc1cc(OC)c2c(-c3ccccc3)cc(=O)oc2c1C(CC(=O)N1CCN(c2ccccc2)CC1)c1ccc2c(c1)OCO2 (centres undefined) | x | x | u | 1.4% | -49.4%[59 µM] | x
Cc1cc(C)cc(NC(=O)CN2CCC(NC(=O)c3cccc(F)c3)CC2)c1 | 17.0% | -0.3% | -1.5% | 6.2% | -2.8% | 3.2%
CCOC(=O)C1(CC2CCCCO2)CCN(C(=O)Nc2cccc(SC)c2)CC1 (centres undefined) | u | u | -5.0% | 10.8% | -6.7% | 21.2µM*
Cc1ccc(CCNC(=O)CS(=O)Cc2nc(-c3ccccc3Cl)oc2C)cc1 (centres undefined) | 69.2% | 2.3% | -27.1% | -16.8% | 50.1µM* | -27.2%
COc1cccc2c(=O)c3c([nH]c12)OC(C)(C)C3 | 19.7% | -6.8% | x | x | x | 5.3%
O=S(=O)(NC(=S)c1ccccc1)c1ccccc1 | -6.2% | -35.0% | x | x | x | u
CSCC[C@H](N)C(=O)N[C@@H](C)C(=O)NCC(=O)N[C@@H](CCCN=C(N)N)C(=O)N[C@@H](CO)C(=O)NCC(=O)N[C@@H](CC(=O)O)C(=O)N[C@@H](CO)C(=O)N[C@@H](CC(=O)O)C(=O)N[C@@H](CCC(=O)O)C(=O)N[C@@H](CC(=O)O)C(=O)N[C@@H](CC(C)C)C(=O)N[C@@H](CC(C)C)C(=O)N[C@@H](CCCCN)C(=O)N[C@@H](C)C(=O)N[C@H](C(=O)O)C(C)C | x | x | x | -0.7% | x | x
CCc1nc(N2CCCCC2)c2oc3ccccc3c2n1 | 103.7% | 37.2% | 6.8% | -22.4% | 8.3%[59 µM] | -4.5%
CC(C)OC(=O)C(C(=O)C(F)(F)F)c1cc(NS(=O)(=O)c2ccc3ccccc3c2)c2ccccc2c1O (centres undefined) | u | 35.5µM* | -36.5% | 56.2µM* | 31.6µM* | u
COc1ccc(Cl)cc1NC(=O)c1cnc2sc(N3CCOCC3)nn2c1=O | 9.3% | -8.3% | -3.7% | x | 19.9%[59 µM] | x
CC(Cc1nnc(N)s1)c1ccccc1 (centres undefined) | -14.9% | -10.7% | 10.9% | 50.1µM* | 31.6µM* | u
